# Screen size: about 3,400 compounds; about 840 (25%) were called active. Not shown: some 11% with an inconclusive outcome. A selection follows. Measured potencies and affinities stand elsewhere. A number with no mark means an inactive call.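 How the source made its calls: active means fitted half-maximal concentration of signal decrease at or below twice the sample's top tested concentration; inconclusive means flat curve between -70 and -30 percent, or poor fit; inactive means flat within 30 percent, signal rise, or potency above limit.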
# Experiment: T. gondii growth inhibition with IFN-gamma, dose response, cell-based, ME49Luc, HeLa, luciferase, 72 h (AID 1259418)
# Details: T. gondii ME49Luc in IFN-y HeLa, hits give low values, -100% = high-dose IFN-γ control wells; at 19.5 µM unless noted
row,Structure (SMILES),max activity
1,C=CCN1CCC2(CC1)CC(NCc1ccc(C)s1)c1ccccc1O2 (stereo not given),-7.33% [at 1.2 µM]
2,COc1ccccc1CNC(=O)CC1Nc2c3ccccc3nc(=S)n2C1=O (stereo not given),46.9% [at 0.16 µM]
3,CCCCNC(=O)CC1Nc2c3ccccc3nc(=S)n2C1=O (stereo not given),-20.7% [at 10 µM]
4,O=C(CCC1Nc2c3ccccc3nc(=S)n2C1=O)NCCN1CCN(c2ccccc2)CC1 (stereo not given),19.8% [at 0.16 µM]
5,O=C(CC1Nc2c3ccccc3nc(=S)n2C1=O)NCc1ccccc1 (stereo not given),26.5% [at 2.6 µM]
6,O=C(CC1Nc2c3ccccc3nc(=S)n2C1=O)NCc1ccc(F)cc1 (stereo not given),15.6% [at 0.16 µM]
7,O=C(CCC1Nc2c3ccccc3nc(=S)n2C1=O)NCCN1CCN(c2cccc(Cl)c2)CC1 (stereo not given),7.2% [at 5 µM]
8,O=C(CC1Nc2c3ccccc3nc(=S)n2C1=O)NCc1ccc(Cl)cc1 (stereo not given),15.8%
9,CCCCCNC(=O)CC1Nc2c3ccccc3nc(=S)n2C1=O (stereo not given),-10.3% [at 10 µM]
10,CCc1nc(OCC(=O)Nc2ccc(Br)cc2)c2ccccc2n1,33.9% [at 0.68 µM]
11,CCc1onc(C)c1C1CCCN1C(=O)Cn1nc(C(F)(F)F)c2c1CCCC2 (stereo not given),9.22% [at 2.6 µM]
12,CN(C)S(=O)(=O)N1C[C@@H]2CN(Cc3ccoc3)CCO[C@H]2C1,25.4%
13,Cc1cnc(N2Cc3nccn3CC(CN3CCCC3)C2)nc1 (stereo not given),46.2%
14,COc1ccc(-c2nc3c(s2)CN(C(=O)Nc2cc(C)ccc2C)CC3)cc1,75%
15,CCOc1ccc(-c2nc(CN(c3ccccc3OC)S(=O)(=O)c3ccc(C)cc3)c(C)o2)cc1,17.2% [at 0.68 µM]
16,COc1ccccc1N(Cc1nc(-c2ccc(OC(C)C)cc2)oc1C)S(=O)(=O)c1ccccc1,-5.99% [at 1.35 µM]
17,CCOc1ccccc1N(Cc1nc(-c2cccc(C)c2)oc1C)S(=O)(=O)c1ccccc1,3.42% [at 0.68 µM]
18,COc1ccc(-c2nc(CN(c3ccccc3OC)S(=O)(=O)c3ccccc3)c(C)o2)cc1,24.5% [at 10 µM]
19,CCOc1ccccc1CNc1nc(-c2ccc(OC)cc2)nc2ccccc12,-11.7% [at 0.35 µM]
20,NC(=O)C1(N2CCCCC2)CCN(c2ncc(NC(=O)c3ccccc3)cc2C(=O)O)CC1,14.4% [at 0.16 µM]
21,Cc1cccc(N2CCN(c3nc(-c4ccc(Cl)cc4)nc4ccccc34)CC2C)c1 (stereo not given),-29% [at 0.35 µM]
22,Cc1ccc2c(c1C)-n1cccc1C1(CCN(C(=O)c3cccc(Br)c3)CC1)N2,-13.6% [at 1.35 µM]
23,Cc1nc(OCC(=O)Nc2ccc(Cl)cc2Cl)c2ccccc2n1,23% [at 5 µM]
24,Cc1ccc(-c2coc(-c3ccc(NC(=O)C(C)C)cc3)n2)c(C)c1,-33.6% [at 5 µM]
25,Cc1ccc(-c2coc(-c3ccc(NC(=O)Nc4ccccc4F)cc3)n2)cc1,86.4% [at 10 µM]

row,Structure (SMILES),max activity
1,Cc1oc(-c2ccccc2)nc1Cn1nnc(-c2nc(-c3ccc(C(F)(F)F)cc3)no2)c1C,47.1%
2,CN(C)C(=O)COCC1CN(S(C)(=O)=O)Cc2nnn(C)c21 (stereo not given),28%
3,Cc1csc(-c2cc(S(=O)(=O)N3CCC(Cc4ccccc4)CC3)c(C)s2)n1,-11.8% [at 0.16 µM]
4,Cc1ccc(C(=O)Nc2c(C(=O)N3CCN(c4ccccn4)CC3)[nH]c3ccc(C)cc23)cc1,31.1% [at 0.68 µM]
5,Cc1ccc2c(c1C)-n1cccc1C1(CCN(C(=O)c3ccccc3C(F)(F)F)CC1)N2,-6.6% [at 5 µM]
6,COc1ccc2c(c1)NC1(CCN(C(=O)c3cc(OC)c(OC)c(OC)c3)CC1)c1cccn1-2,9.35% [at 0.35 µM]
7,COc1ccc(OCC(=O)N2CCC3(CC2)Nc2cc(F)ccc2-n2cccc23)cc1,4.86% [at 10 µM]
8,COc1ccc2c(c1)NC1(CCN(C(=O)COc3cccc(C)c3)CC1)c1cccn1-2,-5.04% [at 0.16 µM]
9,COc1cc(OC)cc(C(=O)N2CCC3(CC2)Nc2cc(F)ccc2-n2cccc23)c1,10.1%
10,COc1ccc(-c2nc(Nc3ccc(F)cc3Cl)c3ccccc3n2)cc1,8.01%
11,Cc1oc(-c2ccccc2)nc1Cn1nnc(-c2nc(-c3ccc(Cl)cc3)no2)c1C,11.1%
12,N#CCSC1=Nc2ccccc2C2=NC(CC(=O)NC3CCCCC3)C(=O)N12 (stereo not given),23.6% [at 10 µM]
13,COCC1CN(C(=O)c2cc(C)on2)Cc2c1cnn2CC1CC1 (stereo not given),27.1%
14,CC(=O)N1Cc2ncn(CC3CC3)c2C(COCC2CCOCC2)C1 (stereo not given),8.65%
15,CCOc1ccccc1C(=O)N1CCC2(CC1)Nc1ccc(C)c(C)c1-n1cccc12,-6.2% [at 2.6 µM]
16,COc1ccc(S(=O)(=O)N(Cc2nc(-c3cccc(Cl)c3)oc2C)c2ccccc2OC)cc1,-7.97% [at 5 µM]
17,COc1ccccc1N(Cc1nc(-c2ccccc2)oc1C)S(=O)(=O)c1ccccc1,-5.89% [at 0.35 µM]
18,CCOc1ccc(NC(=O)Nc2ccc(-c3nc(-c4ccc(C)cc4)co3)cc2)cc1,62.7%
19,N#CCSC1=Nc2ccccc2C2=NC(CCC(=O)NCc3ccc4c(c3)OCO4)C(=O)N12 (stereo not given),17.8%
20,CCc1c(C)sc2c1CCN(Cc1nc(-c3cc(C)ccc3C)oc1C)C2c1ccccc1 (stereo not given),12.6% [at 5 µM]
21,CN1CCN(C(=O)Cc2ccsc2)Cc2cccnc21,40%
22,Cc1ccnc(Nc2nc(C)c(C(=O)N3CCC(C(N)=O)(N4CCCCC4)CC3)s2)c1,-7.52% [at 0.35 µM]
23,CCN(CCNc1nc(-c2ccccc2Cl)nc2ccccc12)c1cccc(C)c1,12.3%
24,COc1ccc(-c2nc(Nc3ccccc3)c3ccccc3n2)cc1,6.36% [at 10 µM]
25,COc1ccc(Nc2nc(-c3ccc(OC)cc3)nc3ccccc23)cc1,12.9%

row,Structure (SMILES),max activity
1,COc1ccc(-c2nc(Nc3cc(OC)ccc3OC)c3ccccc3n2)cc1,-18.7% [at 5 µM]
2,Clc1ccccc1-c1nc(NCCCc2ccccc2)c2ccccc2n1,-24.4% [at 10 µM]
3,CCc1ccc(Nc2nc(-c3ccc(OC)cc3)nc3ccccc23)cc1,-16.2% [at 0.35 µM]
4,COc1ccc(-c2nc(Nc3ccc(CN4CCCCC4)cc3)c3ccccc3n2)cc1,10.9% [at 10 µM]
5,COc1ccc(-c2nc(Nc3ccccc3OC)c3ccccc3n2)cc1,20%
6,Cc1ccccc1CC(=O)N1CCC2(CC1)Nc1cc(F)ccc1-n1cccc12,10.3% [at 0.68 µM]
7,CCOC(=O)c1cccc(NC(=O)Nc2ccc(-c3nc(-c4ccc(C)cc4C)co3)cc2)c1,-3.92% [at 1.35 µM]
8,CCOc1ccc(-c2nc(CN3CCN(C(=O)Nc4cccc(C)c4C)CC3)c(C)o2)cc1,-7.65% [at 0.68 µM]
9,O=C(CC1Nc2c3ccccc3nc(=S)n2C1=O)NCCc1ccccc1 (stereo not given),-10.8% [at 0.68 µM]
10,Cc1ccc(C)c(-c2coc(-c3ccc(NC(=O)NCc4cccc(F)c4)cc3)n2)c1,9.05%
11,Cc1oc(-c2cccc(Cl)c2)nc1CSc1nc2c(c(=O)[nH]1)CN(C(C)C)CC2,17.7% [at 0.68 µM]
12,COc1ccc(-c2nc(Nc3ccc(Cl)cc3)c3ccccc3n2)cc1,10.4% [at 0.35 µM]
13,COc1ccc(-c2nc(Nc3ccc(F)cc3)c3ccccc3n2)cc1,-11.2% [at 2.6 µM]
14,COc1ccc(-c2nc(Nc3ccc(C)c(Cl)c3)c3ccccc3n2)cc1,13% [at 0.35 µM]
15,CCOc1ccc(Nc2nc(-c3ccc(OC)cc3)nc3ccccc23)cc1,9.36%
16,O=C(Cc1cccc(F)c1)N1CCC2(CC1)Nc1cc(F)ccc1-n1cccc12,-7.02% [at 2.6 µM]
17,CCOc1ccccc1CNc1nc(-c2ccc(Cl)cc2)nc2ccccc12,22.2%
18,COc1ccccc1NC(=O)Nc1ccc(-c2nc(-c3ccccc3)co2)cc1,62.5% [at 10 µM]
19,COc1cccc(CC(=O)Nc2ccc(-c3nc(-c4cc(C)ccc4C)co3)cc2)c1,-7.87%
20,CCC(C)Nc1nc(-c2ccc(Cl)cc2)nc2ccccc12 (stereo not given),-11.3% [at 10 µM]
21,CN1[C@@H]2c3ccc(/C=C/c4ccccc4)c(=O)n3C[C@H]1[C@H](CO)[C@H]2C(=O)NC1Cc2ccccc2C1,43.1% [at 5 µM]
22,CCCNC(=O)[C@H]1[C@H](CO)[C@H]2Cn3c(ccc(C4=CCCCC4)c3=O)[C@H]2N1Cc1ccccc1F,16.8% [at 10 µM]
23,O=C(CCn1cnc2cc(-c3noc(-c4cccc5[nH]ccc45)n3)ccc21)N1CCCC1,-15.6% [at 0.35 µM]
24,O=C(CCn1cnc2cc(-c3noc(CCc4c[nH]c5ccccc45)n3)ccc21)N1CCCC1,-14.5% [at 0.16 µM]
25,COc1ccc(NC(=O)Nc2ccc(-c3nc(-c4ccc(C)cc4)co3)cc2)cc1,43.2% [at 10 µM]
